Assay outcomes (PubChem)
Cycloheximide cs: affects cycloheximide protein synthesis inhibition readout, counter-screen | actives 12% (n = 300,000) | cell reporter, cycloheximide protein synthesis inhibition counterscreen | max response, %; in the data active = max response mostly above about 13%, no sharp cut-off; inactive = mostly below about 14%; note: read at 38.3 µM for the half of the compounds with a filed dose
Pf growth 96h: inhibits malaria parasite growth, 96 h; actives 6.9% (n = 320,000); P. falciparum luciferase reporter growth, 96 h; Potency, µM (titrated, usually from 28.7 µM), hits mostly inhibitors; AID 504834
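Readout is luminescence from an integrated firefly luciferase in P. falciparum. Red cells, 2% hematocrit and 0.05% parasitemia final, were cultured with compound through two parasite generations (96 hours) at 37 C, 5% CO2.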
AMA1 RON2 block: disrupts binding of P. falciparum AMA1 to RON2; AlphaScreen AMA1-biotinylated RON2 peptide binding; Potency, µM (doses to about 58.2 µM), usual class: inhibitors; actives 0.2% (n = 360,000); AID 720542; note: nearly all actives have a fitted effect of over 45% in size
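AMA1 (3D7) with his tag at 25 nM final met compounds first, then biotinylated RON2 peptide at 25 nM; detection used donor plus acceptor beads, 10 µg/mL apiece, read by AlphaScreen after 30 min at room temperature.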
SARS PLP yeast: blocks SARS-CoV papain-like protease in a yeast assay | S. cerevisiae expressing SARS-CoV PLpro, growth rescue | Potency, µM (top dose mostly 32.9 µM), actives largely listed as activators | actives 0.19% (n = 330,000); calls by dose curve; note: nearly all actives have a fitted effect of over 55% in size
Pf growth 48h: P. falciparum growth inhibition at 48 hours (one generation) | P. falciparum luciferase growth in erythrocytes, 48 h | Potency, µM (doses to about 28.7 µM), hits mostly inhibitors | actives 5.9% (n = 310,000)
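Luminescence readout; reporter = integrated firefly luciferase in P. falciparum. RBC culture at 2% hematocrit, 0.1% parasitemia final, 37 C/5% CO2; decreased signal taken as growth inhibition.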
Shiga inhibitor: blocks Shiga toxin action in Vero cells; Vero cells, Shiga toxin protein synthesis inhibition reporter; inhibition, % at 38.7 µM; actives 9.2% (n = 290,000); AID 2315; in the data active = inhibition mostly above about 28%, no sharp cut-off; inactive = mostly below about 43%
Large screens that a line does not name were inactive. Hits are enriched below; roughly 19% of the tested compounds scored in any of these assays. Unless noted, calls come from the whole dose curve; as a rule, active = well fitted curve in the direction sought with a large enough effect; inconclusive = small, poorly fitted or top-dose-only effect, or another doubt; inactive = no such curve, though single readings can be large; an effect the other way counts as inactive or inconclusive.

NC(Cc1ccccc1)c1nc(-c2ccccc2)no1 (stereo not given)	Cycloheximide cs 30, Shiga inhibitor 38
CCOC(=O)Cc1csc(NC(=O)/C=C/c2ccc(Cl)cc2)n1	Cycloheximide cs 23, Pf growth 96h inconclusive, Shiga inhibitor 59
CCn1cnc2cc(NCc3ccncc3)ccc21	none (no result: Pf growth 96h)
C/C(=N/NC(=O)c1cccc(Br)c1)C1CC2CCC1C2 (stereo not given)	Cycloheximide cs 47
O=C(CN1CCN(C(=O)C2COc3ccccc3O2)CC1)Nc1ccccc1 (stereo not given)	none
COc1ccc(/C=c2\s/c(=C(/C#N)C(=O)NCc3ccco3)n(-c3ccccc3)c2=O)cc1	none
CCOc1ccc(OCCSc2nnnn2C2CCCCC2)cc1	Pf growth 96h 10µM
CC(=O)Nc1cc(C(=O)N2CCCC2)ccc1S(=O)(=O)c1ccc(Cl)cc1	none (no result: Pf growth 48h)
c1ccc(-n2nnnc2-c2cnc(-c3ccncc3)nc2-c2cccs2)cc1	Pf growth 96h inconclusive, Pf growth 48h 10µM
CC(NC(=O)COC(=O)CCN1C(=O)C2CC=CCC2C1=O)c1ccc(Br)cc1 (stereo not given)	none (no result: Cycloheximide cs, Shiga inhibitor)
CCn1ncc(/C=C/C(=O)C2CC2)c1C	Shiga inhibitor active
O=C1CCC(C(=O)N2CCCCO2)CN1Cc1cccc(F)c1 (stereo not given)	Pf growth 96h inconclusive
COC(=O)Cn1cc(C(=O)C(C)(C)C)c2ccccc21	none
O=C(N/C(=C\c1ccco1)C(=O)N1CCOCC1)c1ccc([N+](=O)[O-])cc1	Pf growth 96h 4.7µM
Cc1ccc(N(C(=O)Cn2nnc(-c3ccc(C)o3)n2)C(C(=O)NC2CCCC2)c2ccncc2)cc1 (stereo not given)	Pf growth 96h 10.4µM
CCC1CCCCN1C(=O)CCS(=O)(=O)c1ccccc1 (stereo not given)	Cycloheximide cs 34.2, Shiga inhibitor 76.1
CCOC(=O)C1CCCN(C(=O)c2cc(COc3ccc(C)nc3)on2)C1 (stereo not given)	Cycloheximide cs 51, Shiga inhibitor 73
FC1(F)C(F)(F)C(F)(F)C2(F)C(F)(F)C(F)(F)C(F)(F)C(F)(F)C2(F)C1(F)F (stereo not given)	none (no result: Cycloheximide cs, AMA1 RON2 block, SARS PLP yeast, Shiga inhibitor)
Cc1cc(C(=O)NNC(=S)NC(C)c2ccccc2)c2ccccc2n1 (stereo not given)	Pf growth 96h 10µM
CCN(CC)c1ccc(CNCc2cccs2)cc1	Cycloheximide cs 19.6, AMA1 RON2 block inconclusive
O=C(N/N=C/c1ccc(O)cc1)c1cccc(N/N=C/c2ccc(O)cc2)c1	Cycloheximide cs 37, Shiga inhibitor 60
O=C(CCCCCNc1nc(=S)[nH]c2ccccc12)NCCC1=CCCCC1	Pf growth 48h inconclusive
O=C(Nc1nnc(-c2ccco2)s1)c1ccccc1	Cycloheximide cs 44, Shiga inhibitor 89
CC(C)CN=c1cc(-c2ccccc2)oc2ccc(Cl)cc12	Cycloheximide cs 35, Pf growth 48h inconclusive
Cc1ccc(-c2ccc(C(=O)O)o2)cc1Cl	Cycloheximide cs 16
C=CCn1c(SCC(=O)c2ccc(O)c(O)c2)nnc1-c1ccc(OC)cc1	Pf growth 96h inconclusive, Pf growth 48h 2.6µM (no result: Cycloheximide cs, Shiga inhibitor)
CCc1ccc(C2C(C#N)=C(N)SC(N)=C2C#N)cc1	Pf growth 48h 5.9µM
CC(=NNc1ccc([N+](=O)[O-])cn1)c1ccc(N)cc1	none (no result: Cycloheximide cs, Pf growth 96h, SARS PLP yeast, Pf growth 48h, Shiga inhibitor)
O=C(NCc1ccccc1CN1CCCC1)c1cc2cc(Cl)ccc2o1	Pf growth 96h inconclusive, Pf growth 48h 13µM (no result: Cycloheximide cs, Shiga inhibitor)
O=C(N/N=C/c1ccoc1)c1ccccc1Br	SARS PLP yeast inconclusive
COC(=O)C1=C(C(=O)OC)[C@@H]2N(Cc3ccccc3)c3ccccc3[C@@]23C[C@@H](C(=O)OC)N(C(=O)COCc2ccccc2)C3=N1	none
CSc1nccc(N2CCN(c3ccc(F)cc3)CC2)n1	Pf growth 96h 12µM, AMA1 RON2 block inconclusive, Pf growth 48h inconclusive
CCC(=Cc1ccc(CC)cn1)CC	Pf growth 96h inconclusive, Pf growth 48h inconclusive
Oc1cccc(/C=N/NP(=S)(c2ccccc2)c2ccccc2)c1	Cycloheximide cs 13.9 (no result: Pf growth 48h)
Nn1c(SCC(=O)Nc2cc(S(=O)(=O)N3CCOCC3)ccc2Cl)nnc1-c1cccnc1	Pf growth 96h inconclusive
O=C(Nc1nnc(SCc2ccc(F)cc2)s1)c1cnccn1	none
CC(c1ccccc1)N1CC(C(=O)N2CCN(c3ccc(F)cc3)CC2)CC1=O (stereo not given)	none (no result: SARS PLP yeast)
CCN(CC)S(=O)(=O)c1ccc2[nH]cc(C(=O)NCCC3=CCCCC3)c(=O)c2c1	Pf growth 48h 8.3µM
CCc1ccccc1N(C(=O)CCC(=O)Nc1cc(C)on1)C(C(=O)NC1CCCC1)c1ccco1 (stereo not given)	Pf growth 48h 9.28µM
CC(=O)c1cccc(N(C(=O)c2ccccn2)C(C(=O)NC2CCCCC2)c2ccccc2)c1 (stereo not given)	Pf growth 96h 10µM
Cc1ccc(C(=O)NCC(=O)OCc2nc3ccsc3c(=O)[nH]2)cc1C	none (no result: Cycloheximide cs, Pf growth 96h, SARS PLP yeast, Pf growth 48h, Shiga inhibitor)
COC(=O)C1=C[C@@H](C(=O)OC)C2C3=C(C(=O)[C@]2(C)NC(=O)c2ccccc2)[C@H](C)n2c(=O)n(C)c(=O)n2[C@@H]3C1 (stereo not given in full)	none (no result: Pf growth 96h, AMA1 RON2 block, SARS PLP yeast, Pf growth 48h)
CN(C)CCNc1nc2sc3c(c2c(=O)n1Cc1ccccc1)CCCCC3	Pf growth 96h inconclusive, Pf growth 48h inconclusive
CC[C@]12c3[nH]c4ccc(OC)cc4c3CCN1C(=O)C(CC(=O)NCc1ccc(OC)c(OC)c1)C[C@@H]2C(=O)N1CCN(C(=O)C2CC2)CC1 (stereo not given in full)	none (no result: Cycloheximide cs, Pf growth 96h, Pf growth 48h, Shiga inhibitor)
CC(C)c1ccc(NC(=O)C2(C)Cc3c(-c4cccc(C(F)(F)F)c4)ccnc3O2)cc1 (stereo not given)	none (no result: Cycloheximide cs, Pf growth 96h, SARS PLP yeast, Pf growth 48h, Shiga inhibitor)
CCOC(=O)c1c(C)nc2sc(C(=O)Nc3ccc(C(C)=O)cc3)c(N)c2c1-c1ccc(OC)cc1	Pf growth 48h inconclusive
Cc1cc(C)c(S(=O)(=O)c2ccccc2)c(OC(=O)c2cc(F)c(F)cc2Cl)n1	none
CCC(C)NC(=O)Nc1ccc(Br)cc1 (stereo not given)	Cycloheximide cs 32, Pf growth 96h inconclusive, Shiga inhibitor 79
CCC(C(=O)NC(N)=O)c1ccccc1 (stereo not given)	none (no result: Cycloheximide cs, AMA1 RON2 block, SARS PLP yeast, Shiga inhibitor)
O=C(Cn1nnc(-c2ccccc2Cl)n1)N1CCCCC1	Cycloheximide cs 27, Pf growth 96h inconclusive, Shiga inhibitor 110
COc1ccc(C(=O)N2CCC(CCC(=O)Nc3cccc(C)c3)CC2)cc1	none
CCOc1cc(C(=O)Nc2nnc(C)s2)cc(OCC)c1OCC	none
Oc1ccccc1C1C=C(c2ccc3c(c2)OCO3)NC(c2c(F)cccc2Cl)N1 (stereo not given)	Cycloheximide cs 46, Shiga inhibitor 97 (no result: Pf growth 96h, AMA1 RON2 block, SARS PLP yeast, Pf growth 48h)
Cc1ccc(-n2nc3c(c2NC(=O)C(C)C)CS(=O)(=O)C3)c(C)c1	Pf growth 96h inconclusive, Pf growth 48h 0.0147µM
Cc1ccc(CNC(=O)CSc2ncn[nH]2)cc1	none
Cc1sc(=NC(=O)c2ccco2)n(C)c1-c1ccccc1	Cycloheximide cs 40.1, Shiga inhibitor 52.3
C/C=C1\NC(=O)[C@H](C)NC(=O)[C@@H](NC(=O)[C@@H](Cc2ccc(O)cc2)NC(=O)[C@@H](NC(=O)/C(C)=C/C)C(C)C)[C@@H](C)OC(=O)[C@H](CCCCc2ccc(O)cc2)NC(=O)[C@@H](CCC(=O)O)NC1=O	none (no result: Cycloheximide cs, Pf growth 96h, Pf growth 48h, Shiga inhibitor)
O=C(Nc1cccc(NC(=O)c2cccc(F)c2)n1)c1cccc(F)c1	Cycloheximide cs 23, Pf growth 96h inconclusive, Shiga inhibitor 70
